# Assay results published in the supplement of paper PMC9588786.
# ± gives the standard deviation of the averaged measurements.
# Tested on: HT-1080
# Experiment: relative cell viability with RSL3 co-treatment (fraction of control); higher = stronger protection from RSL3-induced ferroptosis (higher viability)
# Conditions: 10 µM
# 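Note: viability read as CCK-8 absorbance at 450 nm in cells co-exposed to the GPX4 inhibitor RSL3, relative to a 0.01% DMSO vehicle control.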
row,SMILES,relative cell viability
1,CCc1cnn2c(NCc3ccc[n+]([O-])c3)cc(N3CCCC[C@H]3CCO)nc12,0.61 ± 0.1
2,CNc1nc(Nc2cnn([C@H]3CCN(C4COC4)C[C@@H]3F)c2Cl)ncc1C(F)(F)F,0.617 ± 0.032
3,CO[C@H]1C[C@@H]2CC[C@@H](C)[C@@](O)(O2)C(=O)C(=O)N2CCCC[C@H]2C(=O)O[C@H]([C@H](C)C[C@@H]2CC[C@@H](OC(=O)C(C)(CO)CO)[C@H](OC)C2)CC(=O)[C@H](C)/C=C(\C)[C@@H](O)[C@@H](OC)C(=O)[C@H](C)C[C@H](C)/C=C/C=C/C=C/1C,0.367 ± 0.11
4,N#Cc1c(Oc2ccc(F)c(NC(=O)Cc3cccc(C(F)(F)F)c3)c2)ccc2nc(NC(=O)C3CC3)sc12,0.797 ± 0.032
5,COc1ccc(S(=O)(=O)N(CCO)c2ccccc2CN(C)C/C=C/c2ccc(Cl)cc2)cc1 [KN-93 Phosphate],0.813 ± 0.011
6,Oc1ccc(-c2nc(-c3ccc(F)cc3)c(-c3ccncc3)[nH]2)cc1,0.717 ± 0.05
7,Cc1ccc(Nc2nccc(N(C)c3ccc4c(C)n(C)nc4c3)n2)cc1S(N)(=O)=O,0.597 ± 0.15
8,CC(C)c1cnn2c(NCc3ccccc3)cc(NCCCCCCN)nc12,0.623 ± 0.085
9,O=C(O)C(Cc1ccccc1[N+](=O)[O-])=NNc1nc(-c2ccc(Cl)c(Cl)c2)cs1 (mixture of isomers),1.27 ± 0.046
10,Cn1cc(/C=C2\C(=O)Nc3cccnc32)c2ccccc21,0.927 ± 0.015
11,Cc1ccc(NC(=O)c2cccc(C(C)(C)C#N)c2)cc1Nc1ccc2ncn(C)c(=O)c2c1,0.507 ± 0.047
12,COc1ccc2c(Oc3ccc(NC(=O)c4c(C)n(CC(C)(C)O)n(-c5ccccc5)c4=O)nc3)ccnc2c1,0.76 ± 0.052
13,CCS(=O)(=O)Nc1ccc2c(c1)/C(=C(/Nc1ccc(CN3CCCCC3)cc1)c1ccccc1)C(=O)N2 [Hesperadin],0.293 ± 0.12
14,O=C1NC(=O)C(=Cc2ccc(-c3ccc(F)cc3)o2)S1 (stereo in doubt),0.887 ± 0.11
15,Nc1cccc(S(=O)(=O)N2CCCN(S(=O)(=O)c3ccc4c(c3)OCCO4)CC2)c1,0.767 ± 0.049
16,C=CC(=O)Nc1cccc(Nc2nc(Nc3ccc(OCCOC)cc3)ncc2F)c1,0.563 ± 0.078
17,O=C(O)c1ccc(N2C(=O)/C(=C\c3ccc(-c4ccc([N+](=O)[O-])cc4)o3)C=C2c2ccccc2)cc1,1.24 ± 0.092
18,COc1cc2ncnc(Nc3ccc(F)c(Cl)c3)c2cc1OCCCN1CCOCC1 [Gefitinib (ZD1839)],0.66 ± 0.072
19,O=C1NC(=O)/C(=C/c2ccc(-c3ccc(F)cc3O)o2)S1,0.75 ± 0.052

row,SMILES,relative cell viability
1,CC(C)(C#N)c1ccc(N2C(=O)OCc3cnc4ccc(-c5cnc6ccccc6c5)cc4c32)cc1,0.45 ± 0.18
2,CC(C)[C@H](CO)Nc1nc(Nc2cccc(Cl)c2)c2ncn(C(C)C)c2n1 [Purvalanol A],0.65 ± 0.09
3,O=C(NCc1ccccc1)c1csc(Nc2ccncn2)n1 [Thiazovivin],0.557 ± 0.24
4,O=C(Nc1c[nH]nc1-c1nc2ccc(CN3CCOCC3)cc2[nH]1)NC1CC1,0.35 ± 0.14
5,NC1(c2ccc(-c3nc4ccn5c(=O)[nH]nc5c4cc3-c3ccccc3)cc2)CCC1,0.467 ± 0.1
6,CCCCCCCCCCCCc1ccc(S(=O)(=O)Nc2nncs2)cc1,0.877 ± 0.09
7,COc1cc(Nc2ncc(F)c(Nc3ccc4c(n3)N(COP(=O)(O)O)C(=O)C(C)(C)O4)n2)cc(OC)c1OC [Fostamatinib (R788)],0.6 ± 0.017
8,CN(C)C/C=C/C(=O)Nc1cc2c(Nc3ccc(F)c(Cl)c3)ncnc2cc1O[C@H]1CCOC1 [Afatinib (BIBW2992)],0.72 ± 0.061
9,Cc1nc(N)sc1-c1ccnc(Nc2ccc(N3CCOCC3)cc2)n1,0.6 ± 0.095
10,Nc1nccc(Oc2ccc(NC(=O)c3c[nH]cc(-c4ccc(F)cc4)c3=O)cc2F)c1Cl,0.57 ± 0.036
11,CCn1c(-c2nonc2N)nc2c(C#CC(C)(C)O)ncc(OC[C@H]3CCCNC3)c21,0.563 ± 0.18
12,CCc1cc(Nc2nccc(-c3c(-c4ccc(OC)c(C(=O)Nc5c(F)cccc5F)c4)nc4ccccn34)n2)c(OC)cc1N1CCC(N2CCN(S(C)(=O)=O)CC2)CC1,0.55 ± 0.01
13,CNC(=O)c1cc(Oc2ccc(NC(=O)Nc3ccc(Cl)c(C(F)(F)F)c3)cc2)ccn1 [Sorafenib],0.693 ± 0.14
14,Cc1nc(NC(=O)N2CCC[C@H]2C(N)=O)sc1-c1ccnc(C(C)(C)C(F)(F)F)c1 [Alpelisib (BYL719)],0.827 ± 0.015
15,COc1cc(Nc2ncc(F)c(Nc3ccc4c(n3)NC(=O)C(C)(C)O4)n2)cc(OC)c1OC,0.88 ± 0.095
16,COc1cc2ncnc(Nc3ccc(Cl)cc3F)c2cc1OC,0.757 ± 0.14
17,CCc1nc(-c2cccc(C)c2)c(-c2ccnc(NC(=O)c3ccccc3)c2)s1,0.783 ± 0.1
18,Cc1ccc(C(=O)Nc2ccc(CN3CCN(C)CC3)c(C(F)(F)F)c2)cc1C#Cc1cnc2cccnn12,0.64 ± 0.11
19,O=C(c1ccc(Nc2nccc(-c3cc4ccccc4s3)n2)cc1)N1CCC(N2CCCC2)CC1 [IKK-16 (IKK Inhibitor VII)],0.277 ± 0.038
